# Results published in PubChem BioAssay (NCI).
# About 83,000 compounds went through this panel and 20% of them were active in at least one assay; those are over-represented in the sample as a whole.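 Cell lines were cultured in 96-well plates, exposed to a single compound concentration, and assessed for percent growth 48 hours later.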 A number with no mark means an inactive call. Activity calls are given as the source filed them. How the source made its calls: active means growth percent below 10; inactive means the rest.
# How the values were obtained:
# Experiment in all cases: NCI-60 one-dose screen, 48 h (100 = growth as untreated, 0 = no growth, -100 = all killed)
# Settings in all cases: 10 µM unless noted
# NCI-H23 lung = system: NCI-H23 lung
# NCI-H226 lung = system: NCI-H226 lung
# NCI-H322M lung = system: NCI-H322M lung
# HOP-62 NSCLC = system: HOP-62 NSCLC
# NCI-H460 lung = system: NCI-H460 lung
# HOP-92 NSCLC = system: HOP-92 NSCLC
# NCI-H522 lung = system: NCI-H522 lung
# A549/ATCC NSCLC = system: A549/ATCC NSCLC
# 786-0 renal = system: 786-0 renal
# COLO 205 colon = system: COLO 205 colon
# DU-145 prostate = system: DU-145 prostate
# K-562 leukemia = system: K-562 leukemia
# MALME-3M melanoma = system: MALME-3M melanoma
# MDA-MB-231 breast = system: MDA-MB-231 breast
# RXF 393 renal = system: RXF 393 renal
# SF-268 CNS = system: SF-268 CNS
# SF-295 CNS = system: SF-295 CNS
# SF-539 CNS = system: SF-539 CNS
# UACC-257 melanoma = system: UACC-257 melanoma
# M14 melanoma = system: M14 melanoma
Structure (SMILES),growth (NCI-H23 lung),growth (NCI-H226 lung),growth (NCI-H322M lung),growth (HOP-62 NSCLC),growth (NCI-H460 lung),growth (HOP-92 NSCLC),growth (NCI-H522 lung),growth (A549/ATCC NSCLC),growth (786-0 renal),growth (COLO 205 colon),growth (DU-145 prostate),growth (K-562 leukemia),growth (MALME-3M melanoma),growth (MDA-MB-231 breast),growth (RXF 393 renal),growth (SF-268 CNS),growth (SF-295 CNS),growth (SF-539 CNS),growth (UACC-257 melanoma),growth (M14 melanoma)
CCCCC(NC(=O)CN1C(=O)/C(=C/C(C)=C/c2ccccc2)SC1=S)C(=O)O (stereo not given),94.8%,93.9%,103%,93%,102%,62.8%,93.8%,98.5%,104%,119%,111%,107%,91.8%,92.7%,105%,100%,95%,101%,104%,96.6%
OCCN1CCN(c2cc(-c3cccc(OC(F)(F)F)c3)nc3ccc(N4CCCC4)cc23)CC1,74.4%,70.1%,80%,48.4%,11.3%,34.1%,66.4%,36.2%,63.1%,-18.8% (active),58%,-10.2% (active),34.6%,58.2%,51%,66.6%,72.5%,66.4%,65.2%,27.5%
O=c1ccc2nc(-c3ccccn3)nn(-c3ccccc3)c-2c1,89.5%,90.1%,102%,93.4%,109%,36.8%,-45% (active),101%,53.6%,-59.4% (active),91%,-8.79% (active),-20.6% (active),68.4%,65%,98%,96.3%,103%,60.3%,90.3%
Cc1ccc(NC(=O)c2sc3nc(C)c(C(=O)c4ccccc4)cc3c2N)cc1,96.2%,99.9%,92.2%,90.7%,65.7%,80%,88.2%,44.1%,91.9%,98.5%,95.4%,55.7%,87.6%,92%,98.8%,91.1%,73.1%,94.8%,94.9%,82.7%
COc1ccc(/C=C(\C#N)c2cc3ccccc3[nH]2)cc1,33.2%,88%,49.9%,33.2%,12.7%,44%,6.84% (active),37.5%,42.1%,9.11% (active),31.1%,11.4%,52%,51.9%,48%,39.1%,35.7%,21.3%,52.2%,1.53% (active)
O=C(Nc1ccccc1C(=O)N/N=C(\c1ccccc1)c1ccccn1)c1ccccc1,24.9%,18.1%,29.1%,9.93% (active),-0.498% (active),34.9%,0.831% (active),9.7% (active),9.15% (active),5.09% (active),14.1%,12.5%,35.1%,22.5%,21.4%,15.5%,17.9%,8.36% (active),-10.4% (active),-12.9% (active)
O=C(NNc1ccccc1)c1ncc[nH]1,96.2%,62.6%,82.8%,73%,100%,95.1%,50.8%,64.4%,75.2%,79.7%,55.8%,7.21% (active),54.1%,81.5%,107%,59.3%,90.2%,48.7%,71.5%,37.4%
COc1ccc(-c2ccc(-c3ccc(C(=N)N)cn3)o2)cc1Cl,69.3%,81.4%,77.2%,67.5%,0.593% (active),36.4%,59.5%,21.2%,-6.3% (active),-72.6% (active),46.5%,-40.3% (active),5.7% (active),4.25% (active),56.6%,46.5%,73.6%,33%,77.1%,31.8%
O=C1C=C(Nc2ccccc2)c2ncccc2C1=O,-43.1% (active),-46.6% (active),-97.5% (active),-90.4% (active),-69.4% (active),-79.9% (active),-75.3% (active),-49% (active),-91.9% (active),-76.6% (active),-95.4% (active),-48% (active),-91.3% (active),-18% (active),-96.4% (active),-61.9% (active),-97.5% (active),-87.3% (active),-97.7% (active),-86.3% (active)
[2H]C([2H])([2H])Oc1cc(F)ccc1/C=C/C(=O)/C=C(/C=C/c1ccc(F)cc1OC([2H])([2H])[2H])OB(F)F,26.2%,63.4%,82%,102%,49.7%,83.2%,31.4%,58.3%,44.3%,21.3%,30.5%,18%,33.1%,53%,1.06% (active),56.7%,59.5%,93.2%,48.9%,8.14% (active)
Cc1c(O)c(O)cc2c3c(oc12)CC(c1ccc2c(c1)OCO2)CC3=O (stereo not given),83.4%,81.2%,90.1%,75.2%,93.7%,-37.4% (active),53.3%,93.8%,100%,103%,97.7%,82.1%,105%,76.9%,115%,83.3%,106%,81.8%,94.7%,84%
CCOC(=O)c1nc2c3ccccc3cnn2c1C(=O)c1ccc(OC)cc1,84.4%,81.9%,101%,77.4%,103%,86.5%,95.2%,87.2%,102%,97.5%,105%,96.9%,102%,81.7%,106%,103%,98.7%,97.7%,95.4%,101%
COc1cc2cc(NCc3ccncc3)nc(C)c2cc1OC,91.5%,89.7%,103%,62%,102%,87.2%,80.4%,78.9%,71.8%,95.8%,107%,126%,108%,85.9%,98.5%,81.9%,71.3%,89.3%,79.3%,82%
C[C@]12CCc3c(ccc4cc(O)ccc34)[C@@H]1C[C@H](O)[C@@H]2O,94.2%,94.7%,107%,91.7%,97.8%,85.6%,98.1%,106%,111%,109%,108%,105%,113%,79.9%,102%,103%,95.3%,102%,102%,103%
CCOC(=O)c1nnn(Cc2cc(=O)oc3c2ccc2ccccc23)c1C,102%,105%,98%,106%,104%,98.8%,96.3%,102%,102%,107%,103%,104%,98.5%,98.7%,112%,105%,98.8%,98.8%,94%,98.1%
